# Sampled rows, rich in hits. Any-hit rate of the full collection: about 21%.
# Sm TGR inh – blocks Schistosoma mansoni thioredoxin glutathione reductase; actives 3% (n = 360,000); purified TGR, DTNB reduction, TNB absorbance 405 nm; AID 485364; Potency, µM (doses to about 114 µM), without a hit: at the top dose activity change, negative = inhibition, most hits filed as inhibitors; further: potency means the concentration at half of the fitted maximal effect; on the % scale 0 is the no-effect control and ±100 the full control effect; nearly all actives have a fitted effect of over 60% in size
#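 TGR 20 nM + NADPH 100 uM (dispensed conc.), cpd preinc 15 min RT; start with NADPH (500 uM addition) then DTNB (15 mM addition). Kinetic TNB absorbance, 405 nm filter. Four-parameter Hill fit across titration.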
# Pf growth 96h – inhibits malaria parasite growth, 96 h; P. falciparum luciferase reporter growth, 96 h; Potency, µM (top dose mostly 28.7 µM), inactives show at the highest dose activity change, negative = inhibition, usual class: inhibitors; actives 6.9% (n = 320,000); AID 504834; further: potency means the concentration at half of the fitted maximal effect; on the % scale 0 is the no-effect control and ±100 the full control effect
#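 P. falciparum expressing integrated firefly luciferase, in erythrocytes at 2% hematocrit, 0.05% parasitemia, incubated with compounds 96 h at 37 C, 5% CO2. Growth inhibition read as loss of luminescence; two-generation exposure targets delayed-death apicoplast inhibitors.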
# NS1 function inh – inhibitors of influenza NS1 protein function | AID 2326 | actives 0.4% (n = 270,000) | Potency, µM (doses to about 46.1 µM), for the others: at the top dose activity, positive = more growth; calls by dose curve; further: potency means the concentration at half of the fitted maximal effect; actives are rising curves; nearly all actives have a fitted effect of over 50% in size
#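 Compounds were scored for reversing the slow growth caused by influenza A NS1 in S. cerevisiae, measured by optical density at 600 nm. Assay medium contained 2% galactose at pH 6.0; NS1-free yeast of the same strain were the positive control.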
# Pf growth 48h – P. falciparum growth inhibition at 48 hours (one generation). actives 5.9% (n = 310,000). AID 504832. P. falciparum luciferase growth in erythrocytes, 48 h. Potency, µM (doses to about 28.7 µM), without a hit: at the highest dose activity change, negative = inhibition, actives largely listed as inhibitors; further: potency means the concentration at half of the fitted maximal effect; on the % scale 0 is the no-effect control and ±100 the full control effect
#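 First compound was added to culture medium, then infected red cells at 0.1% parasitemia and 2% hematocrit (final). After incubation at 37 C under 5% CO2, luciferase detection reagent was dispensed and light output recorded.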
# Cycloheximide cs – affects cycloheximide protein synthesis inhibition readout, counter-screen; cell reporter, cycloheximide protein synthesis inhibition counterscreen; max response, %; actives 12% (n = 300,000); AID 2314; in the data active means max response mostly above about 13%, no sharp cut-off; inactive means mostly below about 14%; further: read at 38.3 µM for the half of the compounds with a filed dose; 0% is about no effect
# Shiga toxin inh – Shiga toxin inhibition; Vero cells, Shiga toxin protein synthesis inhibition reporter; inhibition, % at 38.7 µM; actives 9.2% (n = 290,000); AID 2315; in the data active means inhibition mostly above about 28%, no sharp cut-off; inactive means mostly below about 43%; further: 0% is about no effect
# An asterisk follows results filed as active; ? = inconclusive; . = no result shown. Unless noted, the call rests on the fitted dose curve; in most records, active means well fitted curve in the direction sought with a large enough effect; inconclusive means small, poorly fitted or top-dose-only effect, or another doubt; inactive means no such curve, though single readings can be large; an effect the other way counts as inactive or inconclusive.
SMILES,Sm TGR inh,Pf growth 96h,NS1 function inh,Pf growth 48h,Cycloheximide cs,Shiga toxin inh
Cc1ccc(NC(=O)N/C=C/c2ccccc2)cc1,0%,70%,-50%,89%,24*,42*
CC(=O)NC12CC3CC(C1)CC(C(=O)N(C)CC(=O)Nc1cccc(F)c1)(C3)C2,-13%,8%,.,?,.,.
C=CCN1C(=O)/C(=c2\sc3nc(=O)c(Cc4ccc(OC)c(OC)c4)nn3c2=O)c2ccccc21,0.63µM*,-8%,-1%,-2%,-1,-15
O=C(Nc1ccc(O)c(-c2nc3ccccc3s2)c1)c1cc(=O)c2ccccc2o1,-6%,?,11%,?,-1,12
COc1ccc2[nH]cc(/C=C/C(=O)c3ccccc3)c2c1,-18%,390%,-8%,375%,105*,131*
O=C(c1cccc(S(=O)(=O)N2CCCC2)c1)N1CCOCC1,-1%,-14%,.,20%,.,.
COC(=O)Cn1ncc2c(C)n(Cc3ccccc3)c(C)c2c1=O,-14%,39%,-29%,70%,39*,74*
CCC1CCCCN1S(=O)(=O)c1ccc(C(=O)Nc2nnc(-c3cccs3)o2)cc1 (stereo unspecified),7%,42%,-97%,10µM*,1,6
O=C(Cc1ccccc1Nc1c(Cl)cccc1Cl)OCO/N=[N+](\[O-])N1CCCC1,.,.,.,.,11,19
COc1ccc(NS(=O)(=O)c2csc(C(N)=O)c2)cc1OC,3%,33%,2%,?,-9,12
O=C1C=C(Nc2ccc(Cl)cc2)C(=O)N1c1ccc(Cl)cc1,-6%,39%,29%,39%,13,-3
C/C(=N\Nc1ccc(C#N)cc1[N+](=O)[O-])c1ccc(C)o1,13%,35%,-3%,-60%,-3,6
O=C(Cn1cc([N+](=O)[O-])ccc1=O)NC1CCCCC1,-9%,-21%,.,11%,.,.
CC(C)(C)C(=O)NC1=NCCS1,4%,1.5µM*,0%,10%,-2,-16
O=C(CCC(=O)OCc1ccc(C(=O)Oc2ccccc2)cc1)Nc1cccc2ccccc12,-1%,0%,12%,-1%,15,18
COc1ccc(C(=O)Nc2ccc3ccccc3c2)cc1OC,26%,61%,-15%,116%,43*,68*
CS(=O)(=O)N1CCC(C(=O)Nc2cc(C(F)(F)F)ccc2Cl)CC1,0%,.,2%,-24%,-4,-24
COC(=O)c1ccc(C2OCC(C)(C)CO2)cc1,0%,?,.,250%,49*,150*
Cc1ccc(C(=O)N2CCCC(Nc3ccc(C(C)C)cc3)C2)cn1 (stereo unspecified),0%,?,9%,-1%,-3,-1
O=C(Nc1ccc2c(c1)OCO2)N1CCN(c2ncccn2)CC1,5%,146%,3%,20%,35*,83*
CC1CCc2nc3ncn(Cc4ccccc4C#N)c(=O)c3cc2C1 (stereo unspecified),6%,.,.,.,.,.
CCS(=O)(=O)CCSc1nc2c(cc1C#N)CCCC2,2%,.,-43%,14%,12*,18
Cc1ccccc1NC(=O)c1cc2ccccn2n1,-6%,278%,-4%,204%,52*,67*
Oc1ccc(N=Cc2ccc(O)c(O)c2)cc1,22µM*,6%,4%,?,11,29
O=C(COC(=O)Cc1ccc(Br)cc1)NC1CC1,-1%,-28%,.,-17%,.,.
CC(=O)N1N=C2c3ccccc3CCC2C1c1cccs1 (stereo unspecified),12%,?,8%,-13%,-3,4
O=C(NCCc1ccccc1)/C(=C/c1ccco1)c1ccccc1,13µM*,42%,-14%,7%,-3,-5
Fc1cc(F)c2nc(N3CCCC3)sc2c1,0%,88%,.,97%,29*,150*
